Test results taken from PubChem BioAssay (EPA / NIEHS).
Results filed as inconclusive are left out. Calls of active or inactive are those of the source. The calls were made as follows, unless noted: active = hit-call score of the fitted dose curve at least 0.9, where 1 is the maximum; inactive = score below 0.9.

Experiments:
[1] = read-out: Human Leukocyte Antigen - DR isotype (HLADR), HLA-DRA (gene 3122); test: BSK_3C_HLADR: BioMAP Diversity Plus: 3C Assay for Human Leukocyte Antigen - DR isotype (HLADR) Biomarker Activity (AID 2283019); settings: primary human endothelial cells (HUVEC); actives raise or lower the signal
How it was run: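 Endothelial cells from human umbilical vein are treated with test chemical; after 24 h, HLA-DR levels are measured by ELISA. Data are fitted in both directions using DMSO as the baseline.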

[2] = read-out: Interleukin-8 (IL8), CXCL8 (gene 3576); test: BSK_3C_IL8: BioMAP Diversity Plus: 3C Assay for Interleukin-8 (IL8) Biomarker Activity (AID 2283020); settings: primary human endothelial cells (HUVEC); actives raise or lower the signal
How it was run: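 Human vascular endothelial cells (umbilical vein) in the 3C system; IL-8 level detected by ELISA at 24 h post-dose, with DMSO as baseline.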

[3] = read-out: Monokine induced gamma interferon (MIG), CXCL9 (gene 4283); test: BSK_3C_MIG: BioMAP Diversity Plus: 3C Assay for Monokine induced gamma interferon (MIG) Biomarker Activity (AID 2283021); settings: primary human endothelial cells (HUVEC); actives raise or lower the signal;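 as to AC50: MIG protein level measured by immunoassay in the treated endothelial cultures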
How it was run: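 After 24 h of treatment, human umbilical vein endothelial cultures (3C system) had their MIG biomarker level determined by ELISA, with DMSO serving as negative control.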

[4] = BSK_3C_SRB: Viability Assessment in the BioMAP Diversity Plus: 3C Assay (AID 2283023); settings: primary human endothelial cells (HUVEC);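 also: cells read 24 h after compound dosing; fitted both ways against DMSO so a hit may be signal rise or drop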
How it was run: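 Cells were dosed with chemical, cultured 24 h, fixed with 10% TCA, stained with 0.1% SRB and read at 560 nm. Human umbilical vein endothelium was used; DMSO served as negative control and baseline.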

[5] = read-out: Matrix Metallopeptidase 1 (MMP1), MMP1 (gene 4312); test: BSK_BE3C_MMP1: BioMAP Diversity Plus: BE3C Assay for Matrix Metallopeptidase 1 (MMP1) Biomarker Activity (AID 2283024); settings: primary human bronchial epithelial cells; actives raise or lower the signal
How it was run: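 Dose cells, wait 24 h, run MMP1 ELISA; cells are human bronchial epithelial primaries. Both increases and decreases relative to DMSO counted.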

[6] = read-out: Pselectin, SELP (gene 6403); test: BSK_4H_Pselectin: BioMAP Diversity Plus: 4H Assay for Pselectin Biomarker Activity (AID 2283026); settings: primary human endothelial cells (HUVEC); actives raise or lower the signal
How it was run: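 Human vascular endothelium from umbilical vein; P-selectin measured by ELISA at 24 h post-dose, with cytotoxicity checked by sulforhodamine B total-protein staining in parallel cultures (0.1% SRB after 10% TCA fixation, read at 560 nm).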

[7] = BSK_4H_SRB: Viability Assessment in the BioMAP Diversity Plus: 4H Assay (AID 2283027); settings: primary human endothelial cells (HUVEC);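 also: cells exposed to compound for 24 h before staining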;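 as to AC50: curves fitted both ways versus DMSO so AC50 may be loss or gain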
How it was run: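 Absorbance at 560 nm of SRB-stained total protein served as the viability read-out in confluent primary human umbilical vein endothelium 24 h after chemical treatment. Curves were fitted bidirectionally against DMSO as negative control.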

[8] = BSK_BE3C_SRB: Viability Assessment in the BioMAP Diversity Plus: BE3C Assay (AID 2283028); settings: primary human bronchial epithelial cells;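 as to AC50: fitted both ways so AC50 may mark signal gain or loss versus DMSO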
How it was run: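 Overt cytotoxicity was assessed as total protein in confluent human primary bronchial epithelial cultures 24 h after chemical addition, using 0.1% sulforhodamine B staining read at 560 nm.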

[9] = read-out: Thrombomodulin, THBD (gene 7056); test: BSK_3C_Thrombomodulin: BioMAP Diversity Plus: 3C Assay for Thrombomodulin Biomarker Activity (AID 2283029); settings: primary human endothelial cells (HUVEC); actives raise or lower the signal
How it was run: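 Thrombomodulin ELISA, human primary HUVEC, 24 h post-dose; data fitted in both directions relative to DMSO.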

[10] = read-out: Vascular endothelial growth factor receptor 2 (Homo sapiens) (UniProt P35968); test: BSK_4H_VEGFRII: BioMAP Diversity Plus: 4H Assay for Vascular endothelial growth factor receptor 2 (VEGFR2) Biomarker Activity (AID 2283031); settings: primary human endothelial cells (HUVEC); actives raise or lower the signal
How it was run: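 VEGFRII levels on human vascular endothelial primary cells were determined by ELISA at 24 hours post-dosing, with gain- or loss-of-signal fitted against DMSO controls.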

[11] = read-out: Human Leukocyte Antigen - DR isotype (HLADR), HLA-DRA (gene 3122); test: BSK_BE3C_HLADR: BioMAP Diversity Plus: BE3C Assay for Human Leukocyte Antigen - DR isotype (HLADR) Biomarker Activity (AID 2283032); settings: primary human bronchial epithelial cells; actives raise or lower the signal
How it was run: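 Signal came from an ELISA for HLA-DR in human bronchial epithelial primary cells harvested 24 h after treatment; gain- and loss-of-signal fitting used DMSO controls as reference.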

[12] = read-out: Vascular cell adhesion molecule 1 (VCAM1), VCAM1 (gene 7412); test: BSK_4H_VCAM1: BioMAP Diversity Plus: 4H Assay for Vascular cell adhesion molecule 1 (VCAM1) Biomarker Activity (AID 2283033); settings: primary human endothelial cells (HUVEC); actives raise or lower the signal
How it was run: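 Endpoint derived from bidirectional fitting against DMSO controls of VCAM-1 ELISA signal in umbilical vein endothelial cells sampled at 24 h following treatment.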

[13] = read-out: Interferon-gamma inducible Protein 10 (IP10), CXCL10 (gene 3627); test: BSK_BE3C_IP10: BioMAP Diversity Plus: BE3C Assay for Interferon-gamma inducible Protein 10 (IP10) Biomarker Activity (AID 2283034); settings: primary human bronchial epithelial cells; actives raise or lower the signal
How it was run: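 Using primary human bronchial epithelial cultures, the assay captures IP-10 by ELISA one day (24 h) after exposure. Parallel SRB staining of total protein flags overt cytotoxicity. Fits run bidirectionally relative to DMSO.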

[14] = read-out: Plasminogen activator inhibitor-1 (PAI1), SERPINE1 (gene 5054); test: BSK_BE3C_PAI1: BioMAP Diversity Plus: BE3C Assay for Plasminogen activator inhibitor-1 (PAI1) Biomarker Activity (AID 2283037); settings: primary human bronchial epithelial cells; actives raise or lower the signal
How it was run: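 PAI-1 biomarker levels in treated human bronchial epithelial cells are determined by ELISA at 24 h. Both increases and decreases relative to DMSO are fitted.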

[15] = read-out: urokinase plasminogen activator (uPA), PLAU (gene 5328); test: BSK_BE3C_uPA: BioMAP Diversity Plus: BE3C Assay for urokinase plasminogen activator (uPA) Biomarker Activity (AID 2283038); settings: primary human bronchial epithelial cells; actives raise or lower the signal
How it was run: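 Measured by ELISA: uPA from human primary bronchial epithelial cells 24 h after chemical treatment. Values derive from bidirectional curve fitting with DMSO serving as negative control. Total protein by SRB staining in parallel wells flagged overt cytotoxicity.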

[16] = target: human Vitamin D Receptor (VDR), VDR (gene 7421) (UniProt P11473); test: ATG_VDR_TRANS: Attagene TRANS-FACTORIAL HepG2 Assay for human Vitamin D Receptor (VDR) (AID 2283022; active = hit-call score of the fitted dose curve at least 0.9, where 1 is the maximum)
How it was run: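 Fluorescence of labelled reporter cDNA fragments, resolved by capillary electrophoresis, gives mRNA induction after 24 h treatment of HepG2 cells carrying transfected Gal4-fusion reporter units. Activity is fitted in the positive direction with DMSO as baseline.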

[17] = BSK_3C_Vis: BioMAP Diversity Plus: 3C Assay for Morphology Visualization (AID 2283025); settings: primary human endothelial cells (HUVEC);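 also: fitted both ways so gain or loss versus DMSO counts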;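 as to AC50: light microscopy image of cell morphology used as background control; cells imaged 24 h after dosing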
How it was run: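 Endothelial cells from human umbilical vein were treated with test chemicals for 24 h and inspected by light microscopy for changes in cell conformation.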

[18] = read-out: Transforming growth factor beta 1 (TGFb1), TGFB1 (gene 7040); test: BSK_BE3C_TGFb1: BioMAP Diversity Plus: BE3C Assay for Transforming growth factor beta 1 (TGFb1) Biomarker Activity (AID 2283036); settings: primary human bronchial epithelial cells; actives raise or lower the signal
How it was run: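 In this human primary bronchial epithelial system, an ELISA quantified TGF-b1 one day after dosing. Endpoint changes in either direction were fitted relative to DMSO.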

[19] = read-out: Urokinase-type plasminogen activator receptor (uPAR), PLAUR (gene 5329); test: BSK_4H_uPAR: BioMAP Diversity Plus: 4H Assay for Urokinase-type plasminogen activator receptor (uPAR) Biomarker Activity (AID 2283030); settings: primary human endothelial cells (HUVEC); actives raise or lower the signal
How it was run: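 Chemicals are dosed onto human vascular endothelial primary cells (umbilical vein). After 24 h, uPAR is read by ELISA. Gain or loss of signal is fitted relative to DMSO.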

[20] = read-out: Monokine induced gamma interferon (MIG), CXCL9 (gene 4283); test: BSK_BE3C_MIG: BioMAP Diversity Plus: BE3C Assay for Monokine induced gamma interferon (MIG) Biomarker Activity (AID 2283035); settings: primary human bronchial epithelial cells; actives raise or lower the signal;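 also: MIG protein measured by ELISA in BE3C cultures after 24 h of dosing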
How it was run: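 MIG level was determined by ELISA after 24 h chemical treatment of primary human bronchial epithelial cells. Values were fitted bidirectionally with DMSO as the negative control and activity baseline.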

Measured: AC50

human Vitamin D Receptor (VDR), VDR (gene 7421), sequence (P11473 whole entry, looked up, the tested form may be a part): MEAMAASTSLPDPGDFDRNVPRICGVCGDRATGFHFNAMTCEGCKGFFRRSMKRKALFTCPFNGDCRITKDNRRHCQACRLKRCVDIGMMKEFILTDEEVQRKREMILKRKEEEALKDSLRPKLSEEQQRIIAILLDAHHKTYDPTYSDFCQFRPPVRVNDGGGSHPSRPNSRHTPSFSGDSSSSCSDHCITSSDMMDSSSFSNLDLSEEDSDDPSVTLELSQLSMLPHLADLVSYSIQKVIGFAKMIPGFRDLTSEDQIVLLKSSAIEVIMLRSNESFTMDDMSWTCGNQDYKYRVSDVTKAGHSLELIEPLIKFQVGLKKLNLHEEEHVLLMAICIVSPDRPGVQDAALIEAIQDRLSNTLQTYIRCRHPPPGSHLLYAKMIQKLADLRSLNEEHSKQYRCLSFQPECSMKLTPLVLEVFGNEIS

CC(=O)OC(c1ccccc1)C(Cl)(Cl)Cl (configuration not stated)
not listed: [16] | [17] | [18] | [19] | [20]
inactive: all other assays above

Nc1cccc(Cl)c1
inactive: [16]

CCCCCCCCc1ccc(O)cc1
active: [1] 31.5 µM | [2] 34.6 µM | [3] 36 µM | [4] 31.2 µM | [5] 31.7 µM | [17] 39.3 µM | [6] 25.6 µM | [7] 34.3 µM | [8] 34.9 µM | [9] 34.3 µM | [11] 33 µM | [12] 33.2 µM | [13] 31.9 µM | [18] 30.5 µM | [14] 33.9 µM | [15] 32.7 µM
inactive: [16]

C=C(C)C(=O)[O][Sn]([CH2]CCC)([CH2]CCC)[CH2]CCC
inactive: [16]
active: [1] 0.233 µM | [2] 0.148 µM | [3] 0.148 µM | [4] 0.148 µM | [5] 0.148 µM | [17] 0.468 µM | [6] 0.148 µM | [7] 0.148 µM | [8] 0.148 µM | [9] 1.16 µM | [11] 0.148 µM | [12] 0.148 µM | [13] 0.336 µM | [18] 0.146 µM | [14] 0.146 µM | [15] 0.215 µM

COc1cc2c(cc1OC)[C@@]13CCN4CC5=CCO[C@H]6CC(=O)N2[C@H]1[C@H]6[C@H]5C[C@H]43
inactive: [16]

COP(=S)(OC)Oc1cc(Cl)c(Cl)cc1Cl
active: [1] 27.4 µM | [5] 20 µM | [6] 20 µM | [7] 20 µM | [12] 24.9 µM | [13] 19.1 µM | [14] 8.51 µM
not listed: [16] | [20]
inactive: all other assays above

CC(C)(C)c1cc(O)ccc1O
inactive: [2] | [4] | [8] | [10] | [20] | [18] | [15]
active: [1] 32.4 µM | [3] 37 µM | [5] 8.5 µM | [17] 39 µM | [6] 20 µM | [7] 28.1 µM | [9] 33.5 µM | [11] 18.3 µM | [12] 23.2 µM | [13] 26.9 µM | [14] 14 µM
